Measurements published in the supplement of paper PMC7366291.
Structures can show the parent of a compound that is named as a salt. ± gives the standard deviation or the standard deviation of the averaged measurements.

Tests used:
Details in all cases: 25 µM; exposure: 24-48 hpf
[1] = system: Danio rerio Tg(wt1b:EGFP) embryo, pronephros; test: glomerular separation, fold change vs DMSO control; higher = glomeruli further apart (abnormal)
Procedure, shortened: (§1)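 Each feature value is a fold change relative to the mean of same-day DMSO-treated embryos. Embryos of the Tg(wt1b:EGFP) zebrafish line, dechorionated, received 25 μM compound in 0.5% DMSO from 24 to 48 hpf at 28.5°C, in HEPES-buffered E3 with 0.003% PTU. Distances and angles were computed by a Fiji macro from 16 manually set reference points on maximum projections of dorsal pronephros images, and values beyond 2 SD of the feature mean were removed.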

[2] = system: Danio rerio Tg(wt1b:EGFP) embryo, pronephros; test: glomerular width (mean of left and right), fold change vs DMSO control; higher = wider glomerulus
Procedure, shortened: as §1

[3] = system: Danio rerio Tg(wt1b:EGFP) embryo, pronephros; test: fraction of imaged embryos annotated as normal kidney; higher = less nephrotoxic; extreme values may be limits of the assay
Procedure, shortened: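 Embryos of the Tg(wt1b:EGFP) zebrafish line were dechorionated and held in 12-well plates with 25 μM compound in 0.5% DMSO and 5 mM HEPES-buffered E3 containing 0.003% PTU, from 24 to 48 hpf at 28.5°C. Larvae were then anaesthetised with tricaine, set dorsal side up in agarose-filled 96-well plates, and their pronephroi imaged by widefield fluorescence at 470 nm over 10 z-slices. Each value is the fraction of embryos per treatment placed in the normal-kidney category after manual annotation of maximum projections.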

[4] = system: Danio rerio Tg(wt1b:EGFP) embryo, pronephros; test: pronephric angle neck segment to proximal convoluted tubule (mean of left and right), fold change vs DMSO control; higher = larger pronephric angle
Procedure, shortened: as §1

Row | Structure (SMILES) | glomerular separation [1] | glomerular width [2] | fraction of imaged embryos annotated as normal kidney [3] | pronephric angle neck segment [4]
1 | CN(CCOc1ccc(CC2SC(=O)NC2=O)cc1)c1ccccn1 (stereo not drawn) [Rosiglitazone Hydrochloride] | 1.04 ± 0.39 | 0.964 ± 0.03 | 0.833 | 0.9727 ± 0.0063
2 | CC(=O)[C@@]12O[C@](C)(c3ccccc3)O[C@@H]1C[C@H]1[C@@H]3CCC4=CC(=O)CC[C@]4(C)[C@H]3CC[C@@]12C [Algestone acetophenide] | 1.76 ± 0.84 | 1.05 ± 0.047 | 0.5 | 1.02 ± 0.048
3 | O=C1c2c(O)ccc(O)c2C(=O)c2c(NCCNCCO)ccc(NCCNCCO)c21 [Mitoxantrone dihydrochloride] | 1.13 ± 0.46 | 1.03 ± 0.063 | 0.667 | 1.07 ± 0.1
4 | CNC(=C[N+](=O)[O-])NCCSCc1csc(CN(C)C)n1 [Nizatidine] | 0.966 ± 0.41 | 0.9023 ± 0.0037 | 0.917 | 1.01 ± 0.043
5 | C=CC1=C(C(=O)O)N2C(=O)[C@@H](NC(=O)/C(=N\OCC(=O)O)c3csc(N)n3)[C@H]2SC1 [Cefixime] | 1.32 ± 0.59 | 1 ± 0.014 | 0.75 | 1.07 ± 0.1
6 | CCN[C@H]1C[C@H](C)S(=O)(=O)c2sc(S(N)(=O)=O)cc21 [Dorzolamide hydrochloride] | 1.08 ± 0.35 | 0.955 ± 0.029 | 0.75 | 1.024 ± 0.0028
7 | CCN(CC)CC(=O)Nc1c(C)cccc1C [Lidocaine hydrochloride] | 0.686 ± 0.29 | 1.04 ± 0.015 | 1 | 0.9342 ± 0.0069
